Screening results from PubChem.
CXXC DNA block: blocks binding of human MLL CXXC domain to DNA. MLL-CXXC / FITC-HOXA9 DNA fluorescence polarization. Potency, µM (doses to about 115 µM), for the others: at the top dose activity change, negative = inhibition, most hits filed as inhibitors. 290,000 compounds, 0.037% hits. Q03164; active = well fitted inhibition curve with a large enough effect in the polarisation, with a control signal flat, not every such curve was filed as active; inconclusive = small, poorly fitted or top-dose-only effect, or effect the other way, or a change in a side signal; inactive = no such curve, though single readings can be large or run the other way; the % refers to the polarisation; note: potency is the fitted concentration of half-maximal effect
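Purified MLL-CXXC (added from a 7 uM solution) was preincubated 5 min at ambient with pinned compounds in 50 mM Tris-HCl pH 7.5, 50 mM NaCl, 1 mM DTT, 0.05% BSA. Fluorescein-labeled HOX-A9 DNA (50 nM solution) followed, 30 min, then polarization read.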
S-ASM inh: inhibitors of human secretory acid sphingomyelinase. Potency, µM (highest dose often 57.5 µM), without a hit: top-dose activity change, negative = inhibition, usual class: inhibitors. P17405. AID 504937. 340,000 compounds, 0.006% hits. placental ASM, HMU-PC fluorogenic substrate, 60 min; active = well fitted inhibition curve with a large enough effect; inconclusive = small, poorly fitted or top-dose-only effect; inactive = no such curve, though single readings can be large or run the other way; note: potency is the fitted concentration of half-maximal effect
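Human placenta-derived ASM enzyme was preincubated with compound for 10 minutes at room temperature, then given fluorogenic substrate HMU-PC0 (9 uM final) for 60 minutes at 37 °C; a pH 10 stop preceded fluorescence reading at Ex 386/Em 447 nm.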
Menin MLL FP TR: menin-MLL binding inhibition, Texas Red mutant peptide | O00255 | Menin + Texas Red MLL mutant peptide, fluorescence polarization | Potency, µM (series often up to 61.6 µM), without a hit: top-dose FP activity change, negative = inhibition, usual class: inhibitors | 270,000 compounds, 0.23% hits | AID 1768; active = well fitted inhibition curve with a large enough effect in the polarisation, with a control signal flat, not every such curve was filed as active; inconclusive = small, poorly fitted or top-dose-only effect, or effect the other way, or a change in a side signal; inactive = no such curve, though single readings can be large or run the other way; the % refers to the polarisation; note: potency is the fitted concentration of half-maximal effect; % of control where 0% means no effect
Target sequence (O00255 whole entry, looked up): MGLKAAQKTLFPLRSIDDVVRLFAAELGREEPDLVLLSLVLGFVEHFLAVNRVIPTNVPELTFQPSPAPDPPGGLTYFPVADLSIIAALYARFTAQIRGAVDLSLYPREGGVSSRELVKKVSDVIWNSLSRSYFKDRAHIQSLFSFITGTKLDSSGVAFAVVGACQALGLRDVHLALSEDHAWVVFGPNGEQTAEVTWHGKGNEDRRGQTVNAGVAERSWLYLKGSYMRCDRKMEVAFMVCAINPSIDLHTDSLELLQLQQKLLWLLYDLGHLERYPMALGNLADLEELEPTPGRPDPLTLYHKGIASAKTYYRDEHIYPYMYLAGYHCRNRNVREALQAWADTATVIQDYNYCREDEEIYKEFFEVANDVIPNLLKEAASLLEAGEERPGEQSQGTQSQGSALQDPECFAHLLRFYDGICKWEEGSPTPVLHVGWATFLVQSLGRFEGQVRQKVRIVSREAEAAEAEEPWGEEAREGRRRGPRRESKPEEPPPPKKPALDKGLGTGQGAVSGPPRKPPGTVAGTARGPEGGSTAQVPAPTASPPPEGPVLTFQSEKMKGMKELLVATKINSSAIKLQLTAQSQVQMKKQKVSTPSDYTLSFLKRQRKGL
Menin MLL FP FL: inhibitors of human menin-MLL interaction, wild-type MLL peptide | AID 1766 | 290,000 tested, under 10 active | Fluorescence polarization, fluorescein-MLL peptide displacement from menin | FP activity change, % at 61.4 µM; active = well fitted curve in the direction sought with a large enough effect in the polarisation, not every such curve was filed as active; inconclusive = small, poorly fitted or top-dose-only effect, or effect the other way, or a change in a side signal; inactive = no such curve, though single readings can be large or run the other way; the % refers to the polarisation; note: % of control where 0% means no effect
MBNL1 CUG block: inhibitors of human MBNL1 binding to CUG repeat RNA; TR-FRET MBNL1-His/biotin-(CUG)12 binding, 665/545 ratio; Potency, µM (highest dose often 57.5 µM), for the others: at the highest dose activity change, negative = inhibition, usual class: inhibitors; 280,000 compounds, 0.036% hits; active = well fitted inhibition curve with a large enough effect in the signal ratio, with a control signal flat, not every such curve was filed as active; inconclusive = small, poorly fitted or top-dose-only effect, or effect the other way, or a change in a side signal; inactive = no such curve, though single readings can be large or run the other way; the % refers to the signal ratio; note: potency is the fitted concentration of half-maximal effect; % is set by controls: 0 for no effect and ±100 for the full control effect
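MBNL1-His + Biotin-(CUG)12, cpd titration 92 nM–58 uM; Tb anti-His Ab 0.055 ng/ul, SA-XL665 5 nM (final); 60 min RT; ratiometric 665/545 nm, Ex 340 nm; normalized to buffer and full-complex controls.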
Akt phos inh: blocks phosphorylation of Akt; AID 651550; Neuro2A IGF-stimulated pAkt S473 HTRF, 20 min; active compounds read low; activity change, % for hits at 50 µM; 360,000 compounds, 0.32% hits; in the data active = activity change below about -80%; inconclusive = mostly about -51% to -80%; note: % is set by controls: 0 for no effect and ±100 for the full control effect
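Neuro2A cells in DMEM with 0.5% FBS, overnight at 37 deg C, given compound at single 50 µM final, then IGF (6 nM final) for 20 min at 37 deg C. Lysed; phospho-Akt Ser473 by HTRF after 24 h, 665/615 ratio.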
Starred values were filed as active, the others as inactive; i = inactive; ? = inconclusive; nt = not tested or not shown. Rows were chosen to be rich in hits. Some 0.45% of all compounds tested hit in one or more screens of this group.

SMILES | CXXC DNA block | S-ASM inh | Menin MLL FP TR | Menin MLL FP FL | MBNL1 CUG block | Akt phos inh
CCCOC(=O)c1ccc(OCC(O)CN2CCN(C(=O)c3ccccc3)CC2)cc1 (stereo not drawn) | -6% | -1% | -22% | 2 | -26% | -128%*
COc1ccc(NC2CCCCC2NS(=O)(=O)c2ccc(C)cc2)cc1 (stereo not drawn) | -7% | -3% | nt | nt | 4% | i
COc1ccc(-n2c(=O)c(-c3ccc(F)cc3)nc3cnc(N4CCNCC4)nc32)cc1 | nt | nt | -1% | -1 | nt | nt
CSc1nnc(-c2cccn(Cc3ccccc3)c2=O)o1 | 3% | 449% | -1% | 0 | ? | i
CCOCCCNC(=O)c1cccs1 | -1% | 4% | -20% | 11 | -1% | -116%*
CCOc1ccccc1CN1CCNC(=O)C1CC(=O)N(C)CCc1cnn(C)c1 (stereo not drawn) | 14% | 7% | nt | nt | -1% | i
O=C(CCCc1ccccc1)c1ccc2c(c1)OCCO2 | -4% | 15% | 7% | 5 | 5% | -125%*
CCc1ccc(C(C)NC(=O)/C(C#N)=C\c2cn[nH]c2-c2ccccc2)cc1 (stereo not drawn) | -3% | ? | -1% | 7 | 10% | -83%*
CCc1cc2cc(C)cc(C)c2nc1SCC(=O)NNC(=O)c1ccco1 | 8% | -8% | 4% | -1 | nt | i
Cc1nccn1CC(O)Cn1c2ccccc2c2ccccc21 (stereo not drawn) | 6% | -1% | 0% | 0 | -2% | -101%*
COc1ccccc1N1CCN(c2nc3ccccc3nc2C(C#N)C(=O)OC(C)C)CC1 (stereo not drawn) | 13% | -8% | -30% | 3 | 4% | -97%*
CC(=O)c1c(C)nc(C)nc1NC(=O)C(C)C | -10% | 3% | -9% | 9 | -7% | -124%*
CCOC(=O)c1c(C)nc2sc3c(=O)n(-c4ccc(C(C)=O)cc4)cnc3c2c1-c1ccc(OC)cc1 | 6% | -7% | -16% | -2 | 8% | -108%*
O=C(O)c1ccccc1-c1nc2ccccc2c(=O)[nH]1 | 7% | -4% | 4% | -1 | -4% | -105%*
N#CC(c1ccccc1)C(CC(=NO)c1ccccc1)c1ccccc1 (stereo not drawn) | nt | nt | nt | nt | nt | i
Clc1ccc(CSc2nnc([C@@H]3CCCN3)o2)cc1Cl | 6% | 0% | 2% | 6 | -2% | -106%*
O=c1[nH]c(=S)[nH]c2c1[C@H](C1CC1)O[C@H](CCc1ccccc1)C2 | nt | nt | nt | nt | nt | i
CCCCc1ccc(N=N/C(C(=O)Nc2ccc(NC(C)=O)cc2OC)=C(/C)O)cc1 | -8% | 22µM* | ? | ? | 3% | i
CCC(=O)Nc1cccc(-c2cn3ccsc3n2)c1 | 1% | 0% | nt | 4 | -2% | -105%*
Cn1nc(C(=O)O)c(=O)n(C)c1=O | nt | 1% | nt | nt | nt | i
Cn1c(O)c(/C=C2\C=Nc3ccccc32)sc1=Nc1ccc(C(=O)O)cc1 | -9% | 7% | nt | 2 | 10% | i
COC(=O)c1cc(S(=O)(=O)N2CCCCC2)ccc1N1CCOCC1 | nt | 2% | nt | nt | nt | i
Cc1cc(C)c2[nH]c(=O)c(CN(Cc3nnnn3C3CCCC3)C3CCCCC3)cc2c1 | -6% | 0% | -8% | 1 | 3% | i
O=C1CCN(C(=O)Nc2cccc(Cl)c2)N1 | 4% | 1% | 18% | -1 | -5% | -120%*
CCOC(=O)c1c(NC(=O)Cn2nc(C(=O)O)c3ccccc3c2=O)sc(CC)c1C | -7% | -11% | 1% | 4 | -4% | i
Cc1ccc2c3c(c(SCC(=O)Nc4nonc4C)nc2c1)CCCC3 | 2% | -7% | ? | 2 | -1% | i
